Results taken from PubChem BioAssay (NCATS).
Inconclusive results are not listed. Activity calls are given as the source filed them. The call rests on the fitted dose curve; in most records, active means well fitted curve in the direction sought with a large enough effect; inconclusive means small, poorly fitted or top-dose-only effect, or another doubt; inactive means no such curve, though single readings can be large; an effect the other way counts as inactive or inconclusive.

Tests used:
[1] = tested on: HaCat; experiment: Cytotoxic Profiling of Annotated Libraries Using Quantitative High-Throughput Screening (AID 1296008); conditions: Five cell lines viability, CellTiter-Glo ATP luminescence, 48-72 h; max response: stronger effect = lower value; further: nearly all actives have a fitted effect of over 60% in size
In short: (§1)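 Cells exposed to compounds for 48 or 72 hr at 37 degrees Celsius. Viability read as ATP-coupled luminescence with CellTiter-Glo after 10 min at room temperature.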

[2] = tested on: KB-3-1; experiment: as above; conditions: Five cell lines viability, CellTiter-Glo ATP luminescence, 48-72 h; max response: stronger effect = lower value
In short: as §1

[3] = tested on: NIH3T3; experiment: as above; conditions: Five cell lines viability, CellTiter-Glo ATP luminescence, 48-72 h; max response: stronger effect = lower value
In short: as §1

[4] = tested on: C33A; experiment: Primary qHTS to identify gynecologic anti-cancer compounds using libraries of approved drugs and bioactive compounds (AID 1345084); conditions: Gynecologic cancer cell panel viability, ATPlite luminescence, 48 h; series mostly up to 57.5 µM; further: nearly all actives have a fitted effect of over 55% in size
In short: (§2)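 48 h compound exposure at 37 C, 5% CO2; five-point qHTS. ATPlite luminescence readout of cell ATP.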

[5] = tested on: CASKI; experiment: as above; conditions: Gynecologic cancer cell panel viability, ATPlite luminescence, 48 h; series mostly up to 57.5 µM
In short: as §2

[6] = tested on: Es-2; experiment: as above; conditions: Gynecologic cancer cell panel viability, ATPlite luminescence, 48 h; series mostly up to 57.5 µM
In short: as §2

[7] = tested on: HeLa; experiment: as above; conditions: Gynecologic cancer cell panel viability, ATPlite luminescence, 48 h; series mostly up to 57.5 µM
In short: as §2

[8] = tested on: Hek293T; experiment: as above; conditions: Gynecologic cancer cell panel viability, ATPlite luminescence, 48 h, control line for the selectivity index; series mostly up to 57.5 µM
In short: as §2

[9] = tested on: JEG-3; experiment: as above; conditions: Gynecologic cancer cell panel viability, ATPlite luminescence, 48 h; series mostly up to 57.5 µM
In short: as §2

[10] = tested on: OV90; experiment: as above; conditions: Gynecologic cancer cell panel viability, ATPlite luminescence, 48 h; series mostly up to 57.5 µM
In short: as §2
On the % scale 0 is the no-effect control and ±100 the full control effect; potency means the concentration at half of the fitted maximal effect.

COc1cc([C@H]2c3cc(O)c(OC)cc3C[C@@H](CO[C@@H]3O[C@H](CO)[C@@H](O)[C@H](O)[C@H]3O)[C@@H]2CO)ccc1O
inactive: max response [1] -4.19% | outcome [2] | max response [3] -0.225% | Potency [4] | Potency [5] | Potency [6] | Potency [7] | Potency [8] | Potency [9] | Potency [10]

COC(=O)C1=CO[C@@H](O)C2C(CO)=CCC12 (stereo partly specified)
inactive: max response [1] -12% | max response [2] -1.48% | max response [3] -2.89% | Potency [4] | Potency [5] | Potency [6] | Potency [7] | Potency [8] | Potency [9] | Potency [10]

CCOC(=O)C(CCc1ccccc1)NC1CSC(c2cccs2)CN(CC(=O)O)C1=O (stereo unspecified)
inactive: max response [1] 1.02% | outcome [2] | max response [3] -0.887% | Potency [4] | Potency [5] | Potency [6] | Potency [7] | Potency [8] | Potency [9] | Potency [10]

O=C(O[C@H]1[C@@H]2C[C@@H]3OC[C@](O)([C@@H]1Cl)[C@H]2C(O[C@@H]1O[C@H](CO)[C@@H](O)[C@H](O)[C@H]1O)O3)c1ccc(O)c(O)c1 (stereo partly specified)
inactive: max response [1] -10.7% | max response [2] 6.86% | max response [3] 3.52% | Potency [4] | Potency [5] | Potency [6] | Potency [7] | Potency [8] | Potency [9] | Potency [10]

C[C@]1(CO)CCC[C@]2(C)C3=C(CCC12)COC3 (stereo partly specified)
inactive: max response [1] -11.9% | max response [2] 5.06% | max response [3] 4.03% | Potency [4] | Potency [5] | Potency [6] | Potency [7] | Potency [8] | Potency [9] | Potency [10]

CC1CCC2C(C)(C)[C@@H](O)CC[C@]2(C)C12Cc1c(O)cc3c(c1O2)CN(C(CCC(=O)O)C(=O)O)C3=O (stereo partly specified)
inactive: max response [1] 3.85% | outcome [2] | max response [3] -1.29% | Potency [4] | Potency [5] | Potency [6] | Potency [7] | Potency [8] | Potency [9] | Potency [10]

C/C=C/C=C/C(=O)N1CC[C@]23c4ccccc4N[C@H]4N(C)c5cccc6c5[C@@]42CCN([C@H]6C2OC2(C)C)[C@H]13 (stereo partly specified)
inactive: max response [1] -7.02% | max response [2] 9.01% | max response [3] 3.9% | Potency [4] | Potency [5] | Potency [6] | Potency [7] | Potency [8] | Potency [9] | Potency [10]

OC/C=C/C=C/[C@H]1Cc2cc(O)cc(O)c2O1
inactive: max response [1] -12.2% | max response [2] 6.07% | max response [3] 1.57% | Potency [4] | Potency [5] | Potency [6] | Potency [7] | Potency [8] | Potency [9] | Potency [10]

CC1OC(OC2C(O)C(OC3CCC4(C)C(CCC5(C)C4CC=C4C6CC(C)(COC7OC(CO)C(O)C(O)C7O)CC(O)C6(C)CCC45C)C3(C)C)OC(C(=O)O)C2O)C(O)C(O)C1OC1OCC(O)C(O)C1O (stereo unspecified)
inactive: max response [1] -5.35% | outcome [2] | max response [3] -0.449% | activity change, negative = cytotoxicity [4] 5.66% [at 11.6 µM] | activity change, negative = cytotoxicity [5] -2.68% [at 11.6 µM] | activity change, negative = cytotoxicity [6] 8.83% [at 11.6 µM] | activity change, negative = cytotoxicity [7] 12.4% [at 11.6 µM] | activity change, negative = cytotoxicity [8] 11.9% [at 11.6 µM] | activity change, negative = cytotoxicity [9] 10.4% [at 11.6 µM] | activity change, negative = cytotoxicity [10] 0.532% [at 11.6 µM]

C[C@@H]1[C@H]2[C@H](O[C@@H]3O[C@H](CO)[C@@H](O)[C@H](O)[C@H]3O)OC=C(C(=O)O)[C@H]2C[C@@H]1O
inactive: max response [1] -4.56% | max response [2] -0.849% | max response [3] -4.16% | Potency [4] | Potency [5] | Potency [6] | Potency [7] | Potency [8] | Potency [9] | Potency [10]

CC1C(=O)OCC2=CCN3CCC(OC(=O)C(C)(O)C1(C)O)C23 (stereo unspecified)
inactive: max response [1] -22.6% | outcome [2] | max response [3] -32% | Potency [4] | Potency [5] | Potency [6] | Potency [7] | Potency [8] | Potency [9] | Potency [10]

C=C1CN(Cc2ccc(C(=O)Nc3ccccc3N)cc2)C(=O)c2ccccc21
active: Potency [1] 5.8 µM | Potency [2] 1.84 µM | Potency [3] 3.66 µM | Potency [4] 2.82 µM | Potency [5] 4.47 µM | Potency [6] 5.01 µM | Potency [7] 3.55 µM | Potency [8] 2.24 µM | Potency [9] 5.62 µM | Potency [10] 6.31 µM

CC(=O)O[C@H]1C[C@@](O)(C(C)C)C2[C@@H](OC(=O)c3ccc(O)cc3)C[C@@]3(C)O[C@H]3C[C@]21C (stereo partly specified)
inactive: max response [1] -5.18% | max response [2] 2.79% | max response [3] -4.8% | Potency [4] | Potency [5] | Potency [6] | Potency [7] | Potency [8] | Potency [9] | Potency [10]

O=C(NCc1ccccn1)Nc1nnc(-c2ccco2)o1
inactive: max response [1] 1.95% | max response [2] 3.97% | max response [3] 3.06% | Potency [4] | Potency [5] | Potency [6] | Potency [7] | Potency [8] | Potency [9] | Potency [10]

CC1(C)CCC2(C(=O)OC3OCC(O)C(O)C3O)CCC3(C)C(=CCC4C5(C)CC(O)C(OC6OC(COC7OCC(O)C(O)C7O)C(O)C(O)C6O)C(C)(C)C5CCC43C)C2C1 (stereo unspecified)
inactive: max response [1] 2.92% | outcome [2] | max response [3] -1.51% | activity change, negative = cytotoxicity [4] 7.41% [at 11.6 µM] | activity change, negative = cytotoxicity [5] 17.9% [at 11.6 µM] | activity change, negative = cytotoxicity [6] 5.97% [at 11.6 µM] | activity change, negative = cytotoxicity [7] 7.08% [at 11.6 µM] | activity change, negative = cytotoxicity [8] -8.87% [at 11.6 µM] | activity change, negative = cytotoxicity [9] 11.8% [at 11.6 µM] | activity change, negative = cytotoxicity [10] 4.98% [at 11.6 µM]

Cc1ccccc1CN1C2=NCCN2C(=O)C2=C1CCN(Cc1ccccc1)C2
inactive: max response [1] -42.7% | max response [2] -23.4% | max response [3] -0.888% | Potency [4] | Potency [5] | Potency [6] | Potency [7] | Potency [8] | Potency [9] | Potency [10]

COc1c2c(c(C)c3c1C(=O)OC3)OC1(C)CC(O)C34OC(OC)(OC3(C)C)C(O)CC4(C)C1C2 (stereo unspecified)
inactive: max response [1] -21.2% | outcome [2] | max response [3] -1.37% | Potency [4] | Potency [5] | Potency [6] | Potency [7] | Potency [8] | Potency [9] | Potency [10]

C[C@H](C/C=C/C(C)(C)O)[C@H]1CC[C@@]2(C)[C@@H]3[C@@H](O[C@@H]4O[C@H](CO)[C@@H](O)[C@H](O)[C@H]4O)C=C4C(CC[C@H](O)C4(C)C)[C@]3(C=O)CC[C@]12C (stereo partly specified)
inactive: max response [1] -5.49% | max response [2] 8.11% | max response [3] 3.81% | Potency [4] | Potency [5] | Potency [6] | Potency [7] | Potency [8] | Potency [9] | Potency [10]

C=C[C@]1(C)C[C@H](O)[C@@H]2[C@H](OC(=O)[C@@H]2C)C1/C(C)=C/O[C@@H]1O[C@H](CO)[C@@H](O)[C@H](O)[C@H]1O (stereo partly specified)
inactive: max response [1] -9.44% | max response [2] 0.273% | max response [3] -22.7% | Potency [4] | Potency [5] | Potency [6] | Potency [7] | Potency [8] | Potency [9] | Potency [10]

COc1ccc([C@H]2CNC(=O)C2)cc1OC1CCCC1
inactive: max response [1] -27.2% | max response [2] -2.59% | max response [3] -18.3% | Potency [4] | Potency [5] | Potency [6] | Potency [7] | Potency [8] | Potency [9] | Potency [10]

Cc1cccc(C)c1-n1c(=O)c2cnc(Nc3ccc(N4CCN(C)CC4)cc3)nc2n2c3ccccc3nc12
active: Potency [1] 2.06 µM | Potency [2] 0.731 µM | Potency [3] 1.3 µM | Potency [4] 2.82 µM | Potency [5] 14.1 µM | Potency [6] 3.55 µM | Potency [7] 6.31 µM | Potency [8] 3.55 µM | Potency [9] 12.6 µM | Potency [10] 12.6 µM

C[C@@H]1O[C@@H](O[C@H]2[C@H](O)[C@@H](O)[C@H](OC3CCC4(C)C5CCC(C)(C(CO)OC6OC(CO)C(O)C(O)C6O)CC5=CCC4C3(C)C)O[C@@H]2CO)[C@H](O)[C@H](O)[C@H]1O (stereo partly specified)
inactive: max response [1] -0.0812% | max response [2] 0.989% | max response [3] 3.8% | Potency [4] | Potency [5] | Potency [6] | Potency [7] | Potency [8] | Potency [9] | Potency [10]

CC1=C(COC2OC(CO)C(O)C(O)C2O)C(C(CO)C(=O)O)CC1 (stereo unspecified)
inactive: max response [1] -4.43% | max response [2] 9.18% | max response [3] -0.514% | Potency [4] | Potency [5] | Potency [6] | Potency [7] | Potency [8] | Potency [9] | Potency [10]

CC(C)C(C#N)O[C@@H]1O[C@H](CO[C@@H]2O[C@@H](C)[C@H](O)[C@@H](O)[C@H]2O)[C@@H](O)[C@H](O)[C@H]1O (stereo partly specified)
inactive: max response [1] -12% | max response [2] -1.19% | max response [3] -15% | Potency [4] | Potency [5] | Potency [6] | Potency [7] | Potency [8] | Potency [9] | Potency [10]

CCOc1ccc2nc(SCCN3CCOCC3)[nH]c2c1
inactive: max response [1] 4.78% | max response [2] -9.7% | max response [3] 0.835% | Potency [4] | Potency [5] | Potency [6] | Potency [7] | Potency [8] | Potency [9] | Potency [10]

COc1ccc(N2CCOCC2)c2sc(NC(=O)N3CCC(C)(O)CC3)nc12
inactive: max response [1] 3.93% | outcome [2] | max response [3] -12% | Potency [4] | Potency [5] | Potency [6] | Potency [7] | Potency [8] | Potency [9] | Potency [10]

CCCCNc1ncc2c(-c3ccc(F)cc3)nn(CC3CCC(N)CC3)c2n1 (stereo unspecified)
active: Potency [1] 10 µM | Potency [2] 2.82 µM | Potency [3] 6.32 µM | Potency [4] 11.2 µM | Potency [5] 10 µM | Potency [7] 10 µM
